In assay [1] the target is human Peroxisome Proliferator-activated Receptor alpha (PPARa), PPARA (gene 5465) (UniProt Q07869). Kind of assay: NVS_NR_hPPARa: NovaScreen (NVS) Nuclear Receptor Binding Assay for human Peroxisome Proliferator-activated Receptor alpha (PPARa) (AID 2283359).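 Further: activity means loss of TR-FRET signal versus DMSO baseline.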 Summed up: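 Chemicals were first screened in duplicate at 25 uM, and active ones were retested across concentration series. Binding was monitored by TR-FRET one hour after dosing, with decreased signal against DMSO counted as activity.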

Another assay addresses PGR (gene 5241) (UniProt P06401). Kind of assay: NVS_NR_hPR: NovaScreen (NVS) Nuclear Receptor Binding Assay for human Progestron Receptor (PR) (AID 2283360).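 Further: active means loss of bound radioligand signal versus DMSO baseline.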 Summed up: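 T47D-derived receptor preparation, cell-free, with tritiated or iodinated radioligand displacement measured by scintillation 18 h post-dosing. Single 25 uM duplicate screen, then concentration series; signal loss relative to DMSO.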

The target in assay [2] is Glucocorticoid receptor (Homo sapiens) (UniProt P04150). The assay can be described thus: NVS_NR_hGR: NovaScreen (NVS) Nuclear Receptor Binding Assay for human Glucocorticoid Receptor (GR) (AID 2283363).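 Further: activity is loss of specific radioligand binding signal relative to DMSO.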 Summed up: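 Competitive displacement of a labelled ligand was measured on cell-free receptor preparations after 16 h exposure. Initial testing used 25 uM in duplicate with plate controls; confirmed actives went into concentration series.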

For assay [3], the target named is human Adenosine Transporter (Adot), SLC29A1 (gene 2030) (UniProt Q99808). The assay can be described thus: NVS_TR_hAdoT: NovaScreen (NVS) Transporter Assay for human Adenosine Transporter (Adot) (AID 2283368). Summed up:
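U937-derived membranes, cell-free radioligand binding, filter scintillation 1 h after dosing. 25 uM duplicate screen; hits (e.g. 30% inhibition) run in concentration-response up to 50 uM; loss of signal versus DMSO.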

Assay [4] concerns the target human Dopamine Transporter (DAT), SLC6A3 (gene 6531) (UniProt Q01959). Kind of assay: NVS_TR_hDAT: NovaScreen (NVS) Transporter Assay for human Dopamine Transporter (DAT) (AID 2283374).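 Further: activity means loss of bound radioligand signal relative to DMSO.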 In outline: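 Test chemicals were first screened in duplicate at 25 uM, with actives retested as concentration series. Displacement of a specific radioligand from cell-free human dopamine transporter was measured after 1 h by filtration and scintillation counting.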

The target in assay [5] is human Norepinephrine Transporter (NET), SLC6A2 (gene 6530) (UniProt P23975). Kind of assay: NVS_TR_hNET: NovaScreen (NVS) Transporter Assay for human Norepinephrine Transporter (NET) (AID 2283377).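 Further: cell-free membrane protein extracted from CHO cells expressing human NET.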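 On AC50: displacement of radioligand from human NET seen as loss of scintillation signal.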 Summed up: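 Scintillation counts of filter-retained radioligand served as the readout, taken 1 h post-dosing in a cell-free CHO-derived system. Test chemicals ran first at 25 uM in duplicate; confirmed hits were retested across concentrations.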

For assay [6], the target named is Bile acid receptor (Homo sapiens) (UniProt Q96RI1). Kind of assay: OT_FXR_FXRSRC1_0480: Odyssey Thera (OT) 8-hour HEK293T Protein-Complementation Assay for Farnesoid X receptor/SRC-1 Co-activator (AID 2283383). In outline: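 Human kidney HEK293T cells carried FXR/SRC-1 fragment-complementation constructs. Compounds were added and incubated 8 h. Reporter reassembly upon receptor–co-activator interaction was then quantified by fluorescence, with curves fitted in the positive direction relative to DMSO.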

The target in assay [7] is Nuclear receptor subfamily 1 group I member 2 (Homo sapiens) (UniProt O75469). The assay can be described thus: NVS_NR_hPXR: NovaScreen (NVS) Nuclear Receptor Binding Assay for human Pregnane X Receptor (PXR) (AID 2283365).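 Further: a drop in FRET signal versus DMSO baseline means the compound binds.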 In outline: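 TR-FRET signal read at 2 h in a cell-free human PXR binding format. DMSO served as negative control and baseline; activity scored as signal loss. Single-concentration duplicate screen (25 uM), then concentration-response follow-up.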

Assay [8] deals with rat Androgen Receptor (AR), Ar (gene 24208) (UniProt P15207). Kind of assay: NVS_NR_rAR: NovaScreen (NVS) Nuclear Receptor Binding Assay for rat Androgen Receptor (AR) (AID 2283366). In outline:
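Cell-free radioligand binding on extracts of prostate from testosterone-pretreated rats, read by filter-based scintillation counting 18 h after dosing. Loss of bound signal fitted positively versus DMSO; primary screen in duplicate at 25 uM, actives followed up in concentration series.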

For assay [9], the system named is guinea pig Dopamine Transporter (DAT), gene 100714898. Kind of assay: NVS_TR_gDAT: NovaScreen (NVS) Transporter Assay for guinea pig Dopamine Transporter (DAT) (AID 2283369).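 Further: active compounds lower bound radioligand signal relative to DMSO.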 In outline: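 Cell-free striatal membrane prep (guinea pig), 2 h exposure, filtration + scintillation readout of radioligand binding. Single-point 25 uM duplicate; actives rerun singleton, top conc 50 uM.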

The target in assay [10] is Peroxisome proliferator-activated receptor gamma (Homo sapiens) (UniProt P37231). Kind of assay: NVS_NR_hPPARg: NovaScreen (NVS) Nuclear Receptor Binding Assay for human Peroxisome Proliferator-activated Receptor gamma (PPARg) (AID 2283370). In outline: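 FP read-out, 2 h post-dose, cell-free extracted receptor protein. Signal loss vs DMSO negative control = binding activity. Single-conc duplicate HTS at 25 uM; concentration-response follow-up for actives.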

Assay [11] addresses rat Serotonin Transporter (SERT), Slc6a4 (gene 25553) (UniProt P31652). Kind of assay: NVS_TR_rSERT: NovaScreen (NVS) Transporter Assay for rat Serotonin Transporter (SERT) (AID 2283375). In outline:
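Radioligand displacement, filter scintillation readout; rat forebrain membrane prep, 1 h post-dose. Single-conc 25 uM duplicate screen, then concentration-response on actives. Loss of signal vs DMSO baseline.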

Assay [12] deals with Estrogen receptor beta (Homo sapiens) (UniProt Q92731). The assay can be described thus: OT_ER_ERbERb_1440: Odyssey Thera (OT) 24-hour HEK293T Protein-Complementation Assay for Estrogen Receptor-beta/-beta Homodimer (AID 2283380).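 Further: fluorescence gain from ER beta LBD homodimer complementation read by laser scanning cytometry; scored as signal increase over DMSO baseline for both agonists and antagonists.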 Summed up:
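Fluorescence increase, nuclear for agonists or whole-cell for antagonists, relative to DMSO vehicle, quantified by laser scanning cytometer after fixation and Draq5 staining. Readout from 24 h treatment of HEK293T cells carrying complementation-paired ER beta LBD (aa 310-547).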

Assay [13] addresses Estrogen receptor (Homo sapiens) (UniProt P03372). The assay can be described thus: OT_ERa_GFPERaERE_0480: Odyssey Thera (OT) 8-hour HeLa Transcription Induction Assay for Estrogen Receptor (AID 2283381; active means hit-call score of the fitted dose curve at least 0.9, where 1 is the maximum; inactive means score below 0.9). In outline:
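Fluorescent reporter signal, imaged by microscopy and scored with image-analysis algorithms, was taken 8 h after chemical dosing of HeLa cells; activity was fitted upward relative to DMSO.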

Assay [14] shares this target. Kind of assay: OT_ERa_GFPERaERE_0120: Odyssey Thera (OT) 2-hour HeLa Transcription Induction Assay for Estrogen Receptor (AID 2283382). In outline:
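HeLa, 384-well, 2 h chemical exposure; GFP reporter induction (ERE), fluorescence microscopy; high content image analysis; positive fitting direction vs DMSO.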

Ten molecules from PubChem BioAssay (EPA / NIEHS) can be followed below.

As a reminder, the AC50 is the concentration giving half of the maximal activity seen.

Molecules are shown by their SMILES. Values joined by “and” are separate entries in the source; they are usually repeats but may differ in a detail not shown here. Identical values can stand only once. Records with an inconclusive call do not appear. Active and inactive are the calls of the source. How the source made its calls, unless noted: active means hit-call score of the fitted dose curve at least 0.9, where 1 is the maximum; inconclusive means response in the unintended direction; inactive means score below 0.9.

Sequence of Glucocorticoid receptor (Homo sapiens) (P04150 whole entry, looked up): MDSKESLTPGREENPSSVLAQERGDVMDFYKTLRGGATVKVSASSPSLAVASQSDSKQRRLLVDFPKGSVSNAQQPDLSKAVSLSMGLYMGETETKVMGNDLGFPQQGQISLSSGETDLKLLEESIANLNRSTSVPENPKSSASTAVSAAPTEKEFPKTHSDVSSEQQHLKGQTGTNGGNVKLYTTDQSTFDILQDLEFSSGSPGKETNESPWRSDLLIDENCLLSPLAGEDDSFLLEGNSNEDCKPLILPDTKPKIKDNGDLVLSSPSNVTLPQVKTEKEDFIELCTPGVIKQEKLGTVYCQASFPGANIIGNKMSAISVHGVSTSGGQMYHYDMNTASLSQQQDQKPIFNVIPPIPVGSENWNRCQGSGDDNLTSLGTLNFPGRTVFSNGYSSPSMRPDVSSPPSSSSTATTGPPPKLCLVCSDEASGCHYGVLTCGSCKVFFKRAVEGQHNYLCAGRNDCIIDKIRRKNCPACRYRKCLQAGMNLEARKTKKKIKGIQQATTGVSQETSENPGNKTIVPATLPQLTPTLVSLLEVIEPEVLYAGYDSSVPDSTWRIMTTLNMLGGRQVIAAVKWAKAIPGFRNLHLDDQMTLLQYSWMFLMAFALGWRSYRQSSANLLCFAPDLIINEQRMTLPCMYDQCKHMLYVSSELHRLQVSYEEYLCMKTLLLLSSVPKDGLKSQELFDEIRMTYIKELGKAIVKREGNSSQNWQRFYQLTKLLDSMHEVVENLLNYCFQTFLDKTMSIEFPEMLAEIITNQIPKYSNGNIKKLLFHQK
Sequence of Estrogen receptor beta (Homo sapiens) (Q92731 whole entry, looked up, the tested form may be a part): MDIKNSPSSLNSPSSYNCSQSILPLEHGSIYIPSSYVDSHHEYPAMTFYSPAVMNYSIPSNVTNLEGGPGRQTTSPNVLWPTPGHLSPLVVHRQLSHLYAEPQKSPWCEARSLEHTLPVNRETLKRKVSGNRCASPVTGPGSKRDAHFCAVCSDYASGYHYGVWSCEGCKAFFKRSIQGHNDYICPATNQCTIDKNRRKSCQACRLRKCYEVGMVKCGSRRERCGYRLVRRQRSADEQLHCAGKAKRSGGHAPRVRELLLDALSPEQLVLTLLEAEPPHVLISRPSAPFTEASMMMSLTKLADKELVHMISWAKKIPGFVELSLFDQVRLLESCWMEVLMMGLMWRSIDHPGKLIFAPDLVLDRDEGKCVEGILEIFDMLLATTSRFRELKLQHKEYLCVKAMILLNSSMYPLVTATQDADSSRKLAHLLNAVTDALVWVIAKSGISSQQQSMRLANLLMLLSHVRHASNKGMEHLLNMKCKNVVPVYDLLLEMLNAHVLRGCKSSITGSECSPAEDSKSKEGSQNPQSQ
Sequence of human Adenosine Transporter (Adot), SLC29A1 (gene 2030) (Q99808 whole entry, looked up): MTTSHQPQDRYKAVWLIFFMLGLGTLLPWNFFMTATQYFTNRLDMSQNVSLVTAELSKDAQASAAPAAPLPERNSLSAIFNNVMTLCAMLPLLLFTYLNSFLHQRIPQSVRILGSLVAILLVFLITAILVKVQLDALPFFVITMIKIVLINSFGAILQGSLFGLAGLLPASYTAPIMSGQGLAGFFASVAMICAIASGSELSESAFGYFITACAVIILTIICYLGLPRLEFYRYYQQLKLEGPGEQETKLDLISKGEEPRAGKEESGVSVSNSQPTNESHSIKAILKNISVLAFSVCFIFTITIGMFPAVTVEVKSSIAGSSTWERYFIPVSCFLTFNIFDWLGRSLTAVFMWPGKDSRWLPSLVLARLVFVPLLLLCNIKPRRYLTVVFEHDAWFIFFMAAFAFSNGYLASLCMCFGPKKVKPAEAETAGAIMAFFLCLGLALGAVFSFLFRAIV
Sequence of Estrogen receptor (Homo sapiens) (P03372 whole entry, looked up): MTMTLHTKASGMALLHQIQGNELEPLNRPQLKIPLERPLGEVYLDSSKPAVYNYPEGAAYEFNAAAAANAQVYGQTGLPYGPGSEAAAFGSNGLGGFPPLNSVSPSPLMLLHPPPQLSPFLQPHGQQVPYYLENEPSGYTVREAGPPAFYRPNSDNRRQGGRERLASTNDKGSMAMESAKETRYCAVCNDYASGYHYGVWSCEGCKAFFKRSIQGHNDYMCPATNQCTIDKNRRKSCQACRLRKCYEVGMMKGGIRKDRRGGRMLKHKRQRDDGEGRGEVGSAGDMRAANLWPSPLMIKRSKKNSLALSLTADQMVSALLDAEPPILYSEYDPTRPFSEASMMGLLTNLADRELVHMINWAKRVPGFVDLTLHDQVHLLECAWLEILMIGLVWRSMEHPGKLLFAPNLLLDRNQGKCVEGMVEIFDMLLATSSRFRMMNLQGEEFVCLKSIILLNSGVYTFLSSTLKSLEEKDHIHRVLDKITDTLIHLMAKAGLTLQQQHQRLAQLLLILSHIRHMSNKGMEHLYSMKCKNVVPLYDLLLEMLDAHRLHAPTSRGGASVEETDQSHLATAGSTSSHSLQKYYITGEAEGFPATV
Sequence of human Norepinephrine Transporter (NET), SLC6A2 (gene 6530) (P23975 whole entry, looked up): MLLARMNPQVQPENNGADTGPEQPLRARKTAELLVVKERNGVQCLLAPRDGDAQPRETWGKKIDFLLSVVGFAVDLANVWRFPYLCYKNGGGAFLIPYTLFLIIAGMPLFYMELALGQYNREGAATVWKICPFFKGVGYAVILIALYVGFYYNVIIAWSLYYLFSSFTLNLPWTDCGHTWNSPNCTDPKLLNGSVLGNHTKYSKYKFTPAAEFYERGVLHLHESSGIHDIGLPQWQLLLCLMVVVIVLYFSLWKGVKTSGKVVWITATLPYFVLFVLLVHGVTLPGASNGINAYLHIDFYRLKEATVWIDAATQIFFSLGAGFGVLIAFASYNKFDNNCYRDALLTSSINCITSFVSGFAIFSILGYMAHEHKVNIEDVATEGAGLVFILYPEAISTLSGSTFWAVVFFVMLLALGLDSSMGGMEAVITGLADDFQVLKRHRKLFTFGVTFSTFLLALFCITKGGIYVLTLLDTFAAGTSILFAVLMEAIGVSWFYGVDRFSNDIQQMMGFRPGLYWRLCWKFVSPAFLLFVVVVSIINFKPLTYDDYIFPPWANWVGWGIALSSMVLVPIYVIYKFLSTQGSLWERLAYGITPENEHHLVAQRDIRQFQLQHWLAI
Sequence of Bile acid receptor (Homo sapiens) (Q96RI1 whole entry, looked up, the tested form may be a part): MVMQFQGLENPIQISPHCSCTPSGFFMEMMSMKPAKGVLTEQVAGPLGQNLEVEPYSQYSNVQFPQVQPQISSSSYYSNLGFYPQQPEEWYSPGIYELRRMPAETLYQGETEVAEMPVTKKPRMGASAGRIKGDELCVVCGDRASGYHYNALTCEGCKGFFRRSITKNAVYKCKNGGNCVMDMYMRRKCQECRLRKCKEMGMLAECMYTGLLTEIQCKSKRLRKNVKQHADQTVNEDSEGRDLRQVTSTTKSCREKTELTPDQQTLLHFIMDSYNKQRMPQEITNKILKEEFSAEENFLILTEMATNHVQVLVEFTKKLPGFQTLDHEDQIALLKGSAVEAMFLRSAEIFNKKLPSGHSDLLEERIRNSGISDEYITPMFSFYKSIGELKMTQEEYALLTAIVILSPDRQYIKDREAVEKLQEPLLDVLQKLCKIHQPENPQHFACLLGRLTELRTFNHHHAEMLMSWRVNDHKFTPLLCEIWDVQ
Sequence of human Peroxisome Proliferator-activated Receptor alpha (PPARa), PPARA (gene 5465) (Q07869 whole entry, looked up): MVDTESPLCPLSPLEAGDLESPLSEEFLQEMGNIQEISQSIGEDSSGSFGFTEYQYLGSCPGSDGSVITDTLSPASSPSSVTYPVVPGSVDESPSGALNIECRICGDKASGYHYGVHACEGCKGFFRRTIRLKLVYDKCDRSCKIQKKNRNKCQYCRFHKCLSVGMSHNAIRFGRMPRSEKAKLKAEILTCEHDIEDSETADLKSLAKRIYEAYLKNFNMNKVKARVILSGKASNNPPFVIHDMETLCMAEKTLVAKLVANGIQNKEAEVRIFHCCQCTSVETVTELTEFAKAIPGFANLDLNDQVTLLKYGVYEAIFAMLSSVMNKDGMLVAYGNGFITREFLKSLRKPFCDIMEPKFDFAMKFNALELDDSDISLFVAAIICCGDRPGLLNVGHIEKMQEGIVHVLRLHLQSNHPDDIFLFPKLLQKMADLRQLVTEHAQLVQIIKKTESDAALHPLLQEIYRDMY
Sequence of human Dopamine Transporter (DAT), SLC6A3 (gene 6531) (Q01959 whole entry, looked up): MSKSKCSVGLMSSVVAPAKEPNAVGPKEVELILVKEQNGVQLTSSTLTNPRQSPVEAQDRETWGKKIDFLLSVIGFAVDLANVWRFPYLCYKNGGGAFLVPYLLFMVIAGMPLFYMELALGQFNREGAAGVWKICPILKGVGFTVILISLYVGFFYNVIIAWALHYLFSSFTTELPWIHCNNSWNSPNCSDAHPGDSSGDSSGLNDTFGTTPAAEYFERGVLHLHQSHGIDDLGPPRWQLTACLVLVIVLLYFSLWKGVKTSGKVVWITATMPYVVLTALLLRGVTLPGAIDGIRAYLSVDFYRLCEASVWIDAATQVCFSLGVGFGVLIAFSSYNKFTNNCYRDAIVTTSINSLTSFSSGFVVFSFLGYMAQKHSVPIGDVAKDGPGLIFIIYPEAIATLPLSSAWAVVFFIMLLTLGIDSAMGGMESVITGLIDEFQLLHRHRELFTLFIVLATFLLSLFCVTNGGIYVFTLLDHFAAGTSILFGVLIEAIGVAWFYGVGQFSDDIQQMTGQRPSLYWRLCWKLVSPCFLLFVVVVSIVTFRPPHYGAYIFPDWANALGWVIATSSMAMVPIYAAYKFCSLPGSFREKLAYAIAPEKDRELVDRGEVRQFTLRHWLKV
Sequence of Nuclear receptor subfamily 1 group I member 2 (Homo sapiens) (O75469 whole entry, looked up): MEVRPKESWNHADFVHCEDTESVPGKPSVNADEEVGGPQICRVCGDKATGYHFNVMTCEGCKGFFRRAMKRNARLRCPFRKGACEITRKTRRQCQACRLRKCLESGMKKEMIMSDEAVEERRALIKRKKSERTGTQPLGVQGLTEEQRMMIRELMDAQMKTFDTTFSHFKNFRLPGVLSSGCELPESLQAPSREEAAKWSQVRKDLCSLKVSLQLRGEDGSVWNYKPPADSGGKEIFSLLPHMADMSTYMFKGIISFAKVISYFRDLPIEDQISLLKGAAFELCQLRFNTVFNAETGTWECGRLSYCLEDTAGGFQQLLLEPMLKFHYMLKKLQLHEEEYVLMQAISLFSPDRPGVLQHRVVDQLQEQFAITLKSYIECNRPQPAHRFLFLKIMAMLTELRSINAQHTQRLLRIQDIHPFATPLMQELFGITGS

As for `CC/C(=C(/CC)c1ccc(O)cc1)c1ccc(O)cc1`, the molecule was called inactive (in [1]; in the assay with PGR (gene 5241); in [5]; in [6]). Also, the concentration at half-maximal activity (AC50) was 177 nM (active) and 162 nM (active) and 1.27 µM (active) in assay [2]; 17.6 µM (active) in [3]; 16.2 µM (active) in [4].
In the case of `CN(C)c1ccc(C(=C2C=CC(=[N+](C)C)C=C2)c2ccc(N(C)C)cc2)cc1`, the half-maximal activity concentration (AC50) in assay [1] was 14.7 µM (active); in assay [2], 1.87 µM (active); in assay [7], 6.47 µM (active); in [8], 6.51 µM (active); in assay [3] it was 7.35 µM (active); in assay [9], 7.68 µM (active). For the same molecule, the AC50 in assay [10] was 1.4 µM (active); in [4] it was 4.25 µM (active); in assay [11], 7.04 µM (active); in assay [5], 4.79 µM (active). Besides, the molecule was classed as inactive in assay [12], in [13] and in [14].
`NC(=O)c1nc(-c2cccc(-c3cc(F)ccc3OCC(F)(F)C(F)(F)F)c2)n[nH]1`: the outcome in assay [7], in assay [12], in assay [13] and in assay [14] was inactive.
Take `COc1cccc([C@H](O)C2CCN(CCc3ccc(F)cc3)CC2)c1OC`: the AC50 was 19.9 µM (active) in [9] and 8.09 µM (active) in [11]. The call in assay [12], in assay [13], in assay [14] and in assay [6] was inactive.
For `Cc1cn([C@H]2C[C@H](N=[N+]=[N-])[C@@H](CO)O2)c(=O)[nH]c1=O`, the outcome in [5], in assay [13], in [14] and in [6] was inactive.
Consider `CCCCOC(=O)CC(CC(=O)OCCCC)(OC(C)=O)C(=O)OCCCC`, for which, in [12], the outcome was inactive. In [6], the AC50 was 9.51 µM (active).
As to `CCN(Cc1cccc(S(=O)(=O)O)c1)c1ccc(C(=C2C=CC(=[N+](CC)Cc3cccc(S(=O)(=O)O)c3)C=C2)c2ccccc2S(=O)(=O)[O-])cc1`, the result in assay [12], in [13], in assay [14] and in [6] was inactive.
Consider `O=C(O)c1ccccc1-n1cc(C(=O)O)c(=O)c2cc(Nc3c(F)cc(F)cc3Cl)c(Cl)cc21`, for which, in [2], the AC50 was 25 µM (active). Also, the molecule was called inactive in assay [10], in assay [12], in assay [13], in [14] and in [6].
On to `Cc1ccc2oc(CN(Cc3ccccc3)C(=O)Nc3c(F)cc(F)cc3F)c(-c3ccc(Cl)cc3)c2c1`, for which the concentration at half-maximal activity (AC50) in assay [3] is 1.1 µM (active). Besides, the outcome in assay [9], in assay [12], in assay [13], in assay [14] and in assay [6] was inactive.
As for `Cc1cccc2ccccc12`, the call in [13], in assay [14] and in assay [6] was inactive.
